# ATG4B inh: ATG4B (human) cysteine protease inhibition; Q9Y4P1; ATG4B cleavage of LC3-PLA2, NBD-HPC fluorescence, 1 h; inhibition, % at 8.33 µM; hit rate 0.51% among 340,000; AID 504462; in the data active = inhibition above about 40%
# Target sequence (Q9Y4P1 whole entry, looked up): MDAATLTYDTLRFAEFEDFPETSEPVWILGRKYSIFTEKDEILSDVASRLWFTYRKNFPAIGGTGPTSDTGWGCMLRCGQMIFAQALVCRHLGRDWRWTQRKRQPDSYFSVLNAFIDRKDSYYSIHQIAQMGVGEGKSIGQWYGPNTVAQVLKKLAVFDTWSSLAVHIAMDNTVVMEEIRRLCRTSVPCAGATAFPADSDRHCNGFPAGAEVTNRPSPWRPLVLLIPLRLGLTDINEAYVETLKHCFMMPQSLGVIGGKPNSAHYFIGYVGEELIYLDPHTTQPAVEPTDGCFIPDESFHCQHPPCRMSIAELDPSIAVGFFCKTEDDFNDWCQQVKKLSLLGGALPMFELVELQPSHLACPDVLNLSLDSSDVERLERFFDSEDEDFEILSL
# Rin1 Abl inh: human Rin1-Abl interaction inhibition; P00519+Q13671; TR-FRET Rin1/Abl binding, biochemical; inhibition, % at 7.35 µM; hit rate 0.4% among 360,000; in the data active = inhibition above about 5%, passing the limit was not always enough
# Neddyl block: cullin neddylation inhibition; P61081+Q13564; inhibition, % at 25 µM; TR-FRET cullin neddylation, biochemical; hit rate 0.58% among 360,000; in the data active = inhibition above about 36%
# SUMO1 PPI mod: modulators of human SUMO1-mediated protein-protein interactions | P63165 | SUMO1 binding to a labelled peptide, TR-FRET, 1 h | inhibition, % at 20 µM | hit rate 0.33% among 360,000 | AID 602429; in the data active = inhibition above about 37%
# Rin1 Abl conf: confirmation of inhibitors of human Rin1-Abl interaction | shares compounds with Rin1 Abl inh | TR-FRET Rin1-Abl binding, purified proteins | inhibition, % at 7.35 µM | hit rate 49% among 1,300 | AID 602124
# GFP quencher: GFP fluorescence interference artifact; inhibition, % at 6.75 µM; shares compounds with Rin1 Abl inh; inhibitors/quenchers counterscreen; hit rate 8.5% among 1,300;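 note: ABL1-eGFP fusion protein alone without its partner RIN1-SBP; 0% = protein with vehicle and 100% = wells lacking protein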
# GFP quench DR: quenches GFP in dose response, Rin1-Abl counter-screen; 230 tested, under 10 active; IC50, µM; GFP fluorescence interference/quenching counterscreen; shares compounds with Rin1 Abl inh; call rule not given here;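 note: ABL1-eGFP fusion protein alone without its RIN1 binding partner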
# An asterisk follows results filed as active; . = not tested or not shown. An excerpt weighted towards active compounds, which were near 1.7% of everything screened. Cut-off read from the data, not from the text of the source, unless noted: active = inhibition above about 6.5%; inactive = the rest.
SMILES,ATG4B inh,Rin1 Abl inh,Neddyl block,SUMO1 PPI mod,Rin1 Abl conf,GFP quencher,others
O=C1C(NS(=O)(=O)c2cccs2)=C(N2CCOCC2)C(=O)c2ccccc21,-2,-13,-23,-33,.,.,
O=C1CC(C(=O)Nc2ccccc2)C2(CCCC2)O1 (centres undefined),-1,7.7*,12,2,-2,-1,
CC1(c2nnc(-c3ccncc3)o2)CC(c2c(Cl)cccc2Cl)=NO1 (centres undefined),0,38*,10,0,27*,0,
CCCN(C(=O)C1CCCN(c2ncnc3c2nc2n3CCCCC2)C1)c1ccc(F)cc1 (centres undefined),-3,8.5*,8,0,-2,-1,
COc1ccc(S(=O)(=O)N(C)C[C@H]2Oc3ccc(NC(=O)C4CC4)cc3C(=O)N([C@H](C)CO)C[C@@H]2C)cc1,0,19*,-22,1,26*,-1,
CCNC(=O)C1(C)CCCN1C(=O)c1cc(OC)c(OC)c(OC)c1 (centres undefined),.,-3,4,-5,.,.,
O=C1/C(=C\c2ccc([N+](=O)[O-])cc2)CCc2ccccc21,9,18*,-3,-5,-1,-1,
O=C1/C(=C/c2ccc(O)cc2)CCc2ccc([N+](=O)[O-])cc21,-6,-1,-20,-3,.,.,
CCCCN(C)C(=O)c1sc(=O)n(CC(=O)c2ccccc2OC)c1C,.,-1,3,6,.,.,
CCCCC(=O)N(C)c1c(CC)nc2c(OCc3ccc(C(F)(F)F)cc3)cccn12,.,-1,-5,20,.,.,
Cc1ccc(NC(=O)CSc2nc3c(c(=O)n(C)c(=O)n3C)n2C)cc1,2,6.8*,7,1,0,-4,
Cc1ccc(-n2c(SCC(=O)NCc3ccco3)nnc2-c2cccnc2)c(C)c1,-1,12*,-4,-1,9.7*,-1,
COc1ccc(CC(=O)Oc2ccc(C)cc2Br)cc1OC,1,41*,7,0,51*,-2,GFP quench DR=>68
COc1cccc(CC(=O)Nc2ccc(S(=O)(=O)N3CCCCC3)cc2)c1,-9,8.9*,3,9,5,0,
CC(C)CCN1CCC(CN2C(=O)C(=O)NC[C@@H]2CC(C)C)CC1,.,3,1,6,.,.,
COc1ccc(NC(=O)C2(C)CCN2C(=O)Cc2ccc(Cl)cc2Cl)cc1OC (centres undefined),.,1,0,-2,.,.,
CCOC(=O)C1CCN(C(=O)c2cccc(NC3=NC4CS(=O)(=O)CC4S3)c2)CC1 (centres undefined),-5,18*,3,5,15*,-1,
Cc1oc2nc(SCCCC(=O)NCCO)nc(N)c2c1C,-7,36*,-7,-1,42*,1,GFP quench DR=>68
O=c1c2cc(O)c(O)cc2oc2cc(O)c(C3OC(CO)C(O)C(O)C3O)c(O)c12 (centres undefined),-2,29*,22,16,30*,8.4*,
C/C(=N\OC(=O)Nc1ccccc1)c1ccc(C)cc1,-2,6.4*,2,-2,-1,0,
CN1CCN(c2ccc(CNC(=O)C3Cc4c(-c5ccccc5Oc5ccccc5)ccnc4O3)cc2)CC1 (centres undefined),.,-5,8,-11,.,.,
O=c1oc(-c2ccc([N+](=O)[O-])cc2)nc2ccc(O)cc12,-5,17*,-24,-19,-7,0,
O=C1CNC(=O)c2cc(Cl)ccc2N1,.,1,-3,3,.,.,
C=C1[C@@H](CCO)N(S(=O)(=O)C(C)(C)C)C[C@@H]1C,11,-3,6,2,.,.,
N#CCc1ccc(-c2cccc3nccn23)cc1,.,-6,.,-19,.,.,
O=c1c(O)c(-c2ccc(O)c(O)c2)oc2cc(O)cc(O)c12,-7,24*,-48,-16,16*,4,

# Bioassay records (PubChem)
